Rows were chosen to be rich in hits. Some 3% of all compounds tested hit in one or more screens of this group.
TSHR agonist: qHTS Assay for Agonists of the Thyroid Stimulating Hormone Receptor | 73,000 tested, 0.48% active | Thyrotropin receptor (Homo sapiens), P16473 | HEK293-CNG-TSHR cells (CNG channel as cAMP sensor), membrane potential dye, cAMP | Potency, µM (titrated, usually from 57.1 µM), actives largely listed as activators; active = well fitted activation curve with a large enough effect in the main read-out, with a control signal flat, not every such curve was filed as active; inconclusive = small, poorly fitted or top-dose-only effect, or a change in a side signal; inactive = no such curve, though single readings can be large or run the other way; reference of the percent scale not stated here;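 also: the control signal comes from parental cells without the receptor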
Target sequence (P16473 whole entry, looked up): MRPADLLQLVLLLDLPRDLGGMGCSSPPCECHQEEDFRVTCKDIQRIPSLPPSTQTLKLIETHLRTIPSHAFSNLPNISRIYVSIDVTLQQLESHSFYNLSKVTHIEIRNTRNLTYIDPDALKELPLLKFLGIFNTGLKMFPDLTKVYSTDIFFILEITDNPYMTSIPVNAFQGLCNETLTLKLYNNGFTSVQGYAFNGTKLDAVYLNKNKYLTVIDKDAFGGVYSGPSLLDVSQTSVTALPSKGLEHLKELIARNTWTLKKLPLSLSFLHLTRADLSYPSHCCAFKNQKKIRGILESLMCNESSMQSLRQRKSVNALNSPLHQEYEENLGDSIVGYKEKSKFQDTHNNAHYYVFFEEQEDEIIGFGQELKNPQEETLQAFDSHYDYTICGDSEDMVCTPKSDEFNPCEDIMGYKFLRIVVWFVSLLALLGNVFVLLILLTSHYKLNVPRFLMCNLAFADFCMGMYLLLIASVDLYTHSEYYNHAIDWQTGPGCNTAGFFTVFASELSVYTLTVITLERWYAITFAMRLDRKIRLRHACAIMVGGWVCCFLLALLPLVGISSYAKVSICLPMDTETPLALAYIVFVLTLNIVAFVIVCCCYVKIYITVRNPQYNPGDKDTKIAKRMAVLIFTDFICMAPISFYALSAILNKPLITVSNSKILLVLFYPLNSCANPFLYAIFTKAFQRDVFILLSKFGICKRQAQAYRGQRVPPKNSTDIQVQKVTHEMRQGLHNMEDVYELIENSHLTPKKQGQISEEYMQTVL
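cAMP rise detected as CNG-channel membrane depolarization by fluorescent dye (emission 590 nm), 30 min after compound, following 60 min dye loading containing 100 uM RO 20-1724 at room temperature. Cells: TSHR/CNG HEK 293, with parental CNG HEK 293 as control.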
GFP derepression: qHTS Assay for Epigenetic Modulators. Potency, µM (highest dose often 46.1 µM). mouse C127i GFP locus derepression, cytometry, 30 h. 68,000 tested, 0.09% active. AID 597, 2007
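Murine C127i mammary cells carrying a silenced, stably integrated CMV-driven GFP reporter were treated with compound for 30 hours at 37 C. After PBS washes, GFP-positive cells were counted by laser-scanning microplate cytometry.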
Ub-GFP proteasome: Ubiquitin-GFP Assay; Ubiquitin-GFP reporter cells, proteasome inhibition, GFP fluorescence; response scale: untreated = 0%, 10 µM MG-132 = 100%; Potency, µM (titrated, usually from 45.9 µM), most hits filed as activators; 67,000 tested, under 10 active; AID 526, 2006; active = well fitted activation curve with a large enough effect, not every such curve was filed as active; inconclusive = small, poorly fitted or top-dose-only effect, or another doubt; inactive = no such curve, though single readings can be large or run the other way
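Proteasome block read as GFP accumulation: ubiquitin(G76V)-GFP U2OS cells exposed to compound (2.9 nM–46 uM) for 4 hr at 37 C. Normalization used untreated cells as 0% and 10 uM MG-132 as 100%; concentration-response curves fitted.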
HBB splicing: qHTS Assay for Modulators of Hemoglobin Beta Chain Splicing; AID 925, 2007; 65,000 tested, 0.06% active; HBB splicing reporter cell assay, activation; EGFP reporter with mutant IVS2-654 intron; response scale: normalised to 500 nM splice-correcting PNA; Potency, µM (highest dose often 46.1 µM), usual class: activators
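Compounds were applied for 2 days to HeLa EGFP-654 cells, 500/well in Optimem with 2% FCS. The reporter's EGFP is disrupted by mis-splicing of beta-globin intron IVS2-654. Readout: summed well GFP fluorescence from 488 nm laser scanning; reference was 500 nM antisense […] 654 PNA.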
HEK293 cAMP ctrl: qHTS Assay for Agonists of the Thyroid Stimulating Hormone Receptor: Activators of Intracellular cAMP Concentrations in Parental HEK 293 | parental HEK293 CNG cAMP sensor, membrane potential fluorescence | Potency, µM (titrated, usually from 57.1 µM), usual class: activators | 73,000 tested, 2.5% active; also: nearly all actives have a fitted effect of over 55% in size
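Counterscreen for endogenous-receptor signalling: CNG-channel HEK 293 cells report cAMP rise by membrane depolarization. After 60 min dye equilibration with 100 uM RO 20-1724, compounds incubated 30 min before bottom-read fluorescence at 590 nm.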
A number is an active result; – = inactive; ? = inconclusive; · = not tested or not shown; [ ] = another dose, or the depositor's remark. Unless noted, calls follow the shape of the dose curve; as a rule, active = well fitted curve in the direction sought with a large enough effect; inconclusive = small, poorly fitted or top-dose-only effect, or another doubt; inactive = no such curve, though single readings can be large; an effect the other way counts as inactive or inconclusive.

SMILES	TSHR agonist	GFP derepression	Ub-GFP proteasome	HBB splicing	HEK293 cAMP ctrl
O=c1n(Cc2ccccc2Cl)c2sc3c(c2c2ncnn12)CCCC3	20µM	–	–	–	–
C/C(CCN1CCCc2nc(C)c(C)cc21)=N\O[C@@H](C)c1cn([C@H](CO)Cc2ccccc2)nn1	–[11.4 µM]	·	·	–[9.22 µM]	–[11.4 µM]
CCCn1cnc2c(c1=O)c1nc3ccccc3nc1n2CCC1=CCCCC1	·	–	–	–	–
C=C(C)COc1ccc2c3c(c(=O)oc2c1OCC(=C)C)CCC3	?	–	–	–	25.1µM
O=C(Nc1cccc2c1CCCC2)c1ccc(Br)o1	?	–	–	–	25µM
FC(F)(F)c1cc(CO[C@H]2CCCN[C@H]2c2ccccc2)cc(C(F)(F)F)c1	?	–	–	·	20µM
CN1CCc2c(cc(O)c(O)c2Cl)[C@H](c2cccc(Cl)c2)C1	?	–	–	–	?
Cc1ccc(-n2nnnc2SCC(=O)NCCC2=CCCCC2)c(C)c1	?	–	–	–	31.6µM
Cc1nc2cnc(Oc3ccccc3)nc2n(CCc2ccccc2)c1=O	?	–[9.22 µM]	–	–	1.58µM
C=C1C(=O)C=C2CN(C(=O)c3ccccc3)[C@@](Cc3ccc(OC)cc3)(C(=O)OC)[C@@H]12	?	·	·	–	?
O=C(c1cc(C(F)(F)F)cc(C(F)(F)F)c1)N1CCC2(CCN(Cc3ccncc3)CC2)CC1	?	–[9.22 µM]	–	–	–
O=c1c(CCc2ccccc2)nc2cnc(Nc3ccccc3)nc2n1Cc1cccs1	?	–[9.22 µM]	?	?	1.26µM
c1ccc(CCc2nn3c(Cn4cnc5ccccc54)nnc3s2)cc1	?	–	–	–	?
CCC(C(=O)N1CCN(c2cccc(Cl)c2)CC1)c1ccccc1 (stereo not given)	?	–	–	–	25µM
COc1ccc(CNc2ncnc3ccc(-c4c(C)noc4C)cc23)c(OC)c1	–	–[9.22 µM]	–	–	–
COc1ccc2[nH]cc(CCNc3ccnc(-c4ccccc4Cl)n3)c2c1	–	–[9.22 µM]	–	–	–
CCCC[S@@](=N)(=O)CC[C@@H](N)C(=O)O	?	–	–	–	?
CC(C)c1ccc(/C(C(=O)O)=C(\O)C(=O)O)cc1	–[11.4 µM]	–[9.22 µM]	–[9.17 µM]	–[9.22 µM]	–[11.4 µM]
CCOc1ccc(-c2nn3c(-c4ccc(F)cc4)nnc3s2)cc1	·	–	–	–	–
O=C(CN(C(=O)c1cc2c(s1)CCC2)C1CCCC1)NCc1cccs1	?	–	–	–	32µM
O=C1c2ccccc2C(=O)c2c1ccc(N1C(=O)c3ccccc3C1=O)c2-c1c(N2C(=O)c3ccccc3C2=O)ccc2c1C(=O)c1ccccc1C2=O	–[11.4 µM]	–[9.22 µM]	–[9.17 µM]	–[9.22 µM]	–[11.4 µM]
COc1ccc(C2c3c(-c4cc(Cl)c(C)cc4O)n[nH]c3C(=O)N2Cc2cccnc2)cc1OC (stereo not given)	7.9µM	–	–	–	–
COc1cccc(-c2oc3ccccc3c(=O)c2O)c1	?	–[9.22 µM]	–	·	?
CCCCC[C@H](O)/C=C/[C@H]1[C@H](O)CC(=O)[C@@H]1C/C=C\CCCC(=O)O	?	·	·	–	0.01µM
COC(=O)[C@](C)(N)Cc1ccc(O)cc1	?	–	–	–	?
SMILES	TSHR agonist	GFP derepression	Ub-GFP proteasome	HBB splicing	HEK293 cAMP ctrl
COc1ccc(S(=O)(=O)Nc2ccc3c(c2)OCO3)cc1C(=O)O	?	·	·	·	32µM
COc1ccc2c(c1)c(=O)oc1cc(OCC(=O)N3CCCC(C)C3)ccc12 (stereo not given)	?	–	–	–	31.6µM
CCOc1ccc(CCNC(=O)Cn2c(-c3nonc3N)nc3ccccc32)cc1OCC	?	–	–	–	?
N#Cc1c(SCC(N)=O)nc(-c2ccccc2)c2c1CCCC2	?	–	·	–[0.369 µM]	20µM
CCCn1c(SCC(=O)Nc2ccccc2-c2ccccc2)nnc1-c1ccoc1C	?	–	–	·	16µM
CCn1c(COc2cccc(OC)c2)nnc1SCC(=O)Nc1ccccc1C(=O)OC	?	–	–	·	16µM
O=C(O)CNCC1COc2ccccc2O1 (stereo not given)	–	–	–	–	–
COc1cccc(/C=N/n2c(C)nc3ccccc32)c1OC	?	–	·	–[0.369 µM]	16µM
O=C(c1cccc(F)c1)N1CCC2(CC1)CCN(c1ccncc1)CC2	?	–[9.22 µM]	–	–	3.98µM
O=C(NCc1cccs1)c1cc(-c2ccccc2)on1	–	–	–	–	–
C=CCn1c(SCC(=O)N2CCN(C(=O)c3ccco3)CC2)nc2sc(CC)cc2c1=O	–	–	–	–	–
CN(C)C(=O)c1ccc(-c2ccc3ncnc(NCc4ccccc4)c3c2)cc1	–	–[9.22 µM]	–	–	–
CON(C)C(=O)c1nnc2c3ccccc3n(S(=O)(=O)c3ccc(C)cc3)c2n1	–[11.4 µM]	·	·	–[9.22 µM]	–[11.4 µM]
Clc1ccc(OCc2nn3c(-c4ccncc4)nnc3s2)cc1	?	–	–	–[0.369 µM]	32µM
COc1cc(C2Nc3cccc4cccc(c34)N2)ccc1OC(C)=O	?	–	–	–	1.3µM
O=C(Nc1cnn(Cc2ccc(F)cc2)c1)c1cc(-c2ccc(Br)cc2)on1	–	·	–	–	–
CCn1c(SCC(=O)Nc2nccs2)nnc1-c1cc2cccc(OC)c2o1	–	–	–	·	–
COc1ccc(OC)c(C(=O)COC(=O)c2ccccc2O)c1	?	–	–	–	25µM
CC(c1ccco1)N(C(=O)COc1ccc(Cl)cc1)c1ccccn1 (stereo not given)	–	–	–	–	–
CCOc1ccccc1CN(CCc1ccc2c(c1)OCO2)Cc1ccccn1	?	–	–	–	16µM
COC(=O)c1ccccc1NC(=O)C1COc2ccccc2O1 (stereo not given)	·	–	·	·	·
Clc1ccc(CSc2nnc(-c3ccncc3)o2)c(Cl)c1	?	–	–	–[1.84 µM]	20µM
O=C(NCc1ccco1)c1cc2c(s1)CCCCC2	–	–	–	–	–
CCOC(=O)c1oc2ccccc2c1CSc1nnnn1-c1ccc(C)cc1	?	–	–	–	7.9µM
CCN(CC)COC(=S)S	–[11.4 µM]	?	–[9.17 µM]	–[9.22 µM]	–[11.4 µM]
O=C1C[C@@H](O)[C@@H](O)[C@@H]2[C@H]3C(=O)N(c4ccc(F)cc4F)C(=O)[C@@H]3CC[C@@H]12	–[11.4 µM]	·	·	–[9.22 µM]	–[11.4 µM]
CCC(=O)N1CCN(c2nc(-c3ccccc3)c3c(c2C#N)CCCC3)CC1	?	–	–[9.17 µM]	–[0.0738 µM]	4µM

Screening results from PubChem BioAssay.
